Laboratory results published in PubChem BioAssay (EPA / NIEHS).
Activity calls are given as the source filed them. How the source made its calls: active means hit-call score of the fitted dose curve at least 0.9, where 1 is the maximum; inactive means score below 0.9.

What follows are compounds tested on TTR (gene 7276) (assay: CCTE_GLTED_hTTR_0.125uM: CCTE's human Transthyretin (hTTR) Inhibition Assay, with 0.125uM TTR, Great Lakes Toxicology and Ecology Division (GLTED) Lab (AID 2284431);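 further: hits lower the fluorescence signal relative to DMSO baseline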).
Procedure, shortened: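 TTR at 0.125uM incubated 2 h with test chemical; displacement of bound ANSA read by fluorescence (ex 380, em 475). Activity is signal loss versus DMSO baseline.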

Question: How did the AC50 turn out when `N[C@@H](Cc1cc(I)c(Oc2cc(I)c(O)c(I)c2)c(I)c1)C(=O)O` was run?
Answer: 82.2 nM (active)

Question: For `Cc1ccc(S(=O)(=O)Oc2ccc(N=Nc3ccc(-c4ccc(N=Nc5c(O)ccc6cc(S(=O)(=O)O)cc(S(=O)(=O)O)c56)c(C)c4)cc3C)cc2)cc1`, which AC50 is on record?
Answer: 912 nM (active)

Question: Which AC50 does the source give for `Cc1cc(S(=O)(=O)O)ccc1N=Nc1c(O)ccc2ccccc12` here?
Answer: 79 nM (active)

Question: For `BrCc1cccc(Oc2ccccc2)c1`, which AC50 is on record?
Answer: 4220 nM (active)

Question: Which AC50 does the source give for `Nc1ccccc1[N+](=O)[O-]` here?
Answer: 20300 nM (active)

Question: Which AC50 does the source give for `OCc1cccc(Oc2ccccc2)c1` here?
Answer: 12200 nM (active)

Question: `C=C[Si]1(C)O[Si](C)(C=C)O[Si](C)(C=C)O[Si](C)(C=C)O1` (configuration not stated) was tested. Which AC50 did it give?
Answer: 50000 nM (active)

Question: Which AC50 does the source give for `Oc1ccc2cc(SSc3ccc4cc(O)ccc4c3)ccc2c1` here?
Answer: 113 nM (active)

Question: How did the AC50 turn out when `O=[N+]([O-])c1ccc(O)cc1C(F)(F)F` was run?
Answer: 111 nM (active)

Question: For `CCCCC(CC)COC(=O)c1ccc(O)cc1` (configuration not stated), which AC50 is on record?
Answer: 434 nM (active)

Question: How did the AC50 turn out when `CCCCCCC(CO)CCCC` (configuration not stated) was run?
Answer: 46700 nM (active)

Question: For `COc1ccc(N=Nc2cc(C)c(N=Nc3ccc(S(=O)(=O)O)cc3)cc2OC)cc1`, which AC50 is on record?
Answer: 385 nM (active)

Question: Which AC50 does the source give for `CC(C)c1ccccc1O` here?
Answer: 32400 nM (active)

Question: How did the AC50 turn out when `O=C(Nc1ccc2c(O)c(N=Nc3ccc(N=Nc4ccc(S(=O)(=O)O)cc4)cc3)c(S(=O)(=O)O)cc2c1)c1ccccc1` was run?
Answer: 9920 nM (active)

Question: For `CC(C)CCCCCCCCCCCCCCC(=O)O`, which AC50 is on record?
Answer: 891 nM (active)

Question: Which AC50 does the source give for `CCCCCCCCc1ccc(S(=O)(=O)O)cc1` here?
Answer: 2970 nM (active)

Question: Which AC50 does the source give for `Nc1ccc2cc(S(=O)(=O)O)cc(O)c2c1N=Nc1ccccc1C(F)(F)F` here?
Answer: 39.7 nM (active)
